Screens: PubChem BioAssay, several laboratories
Most compounds without a hit are left out; they make up all but 2.2% or so of the library.
TMEM16A act: activates or potentiates the mouse TMEM16A chloride channel | Q8BHY3 | HEK293 TMEM16A/YFP-H148Q/I152L, iodide quench fluorescence; stronger effect = lower value | B-score at 10 µM | hit rate 0.3% among 340,000;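 active = fluorescence-ratio B-score plate-corrected deviation score at least 3 library SD below zero, with starting fluorescence score within 5 deviations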;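 also: channel opened by trigger with iodide after compound preincubation; score built on the fluorescence ratio of max minus min over baseline; more negative score means more quench and so TMEM16A activation or potentiation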
GRK2 inh: human GRK2 inhibition via aptamer displacement. hit rate 0.59% among 330,000. bead flow cytometry, FAM-aptamer displacement from GRK2. P25098. AID 488847. inhibition of aptamer binding, % at 10 µM;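 active = inhibition of aptamer binding above 40%, roughly 3 SD of noise, on plates passing a quality check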;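 also: median bead fluorescence of bound FAM aptamer so fluorescent compounds give negative values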
NOD2-RIPK2 inh: NOD2-RIPK2 protein interaction inhibition | CHO BLA complementation NOD2-RIPK2, CCF4 ratio | hit rate 0.38% among 360,000 | inhibition, % at 4.98 µM | O43353; in the data active = inhibition above about 21%
Target sequence (O43353 whole entry, looked up): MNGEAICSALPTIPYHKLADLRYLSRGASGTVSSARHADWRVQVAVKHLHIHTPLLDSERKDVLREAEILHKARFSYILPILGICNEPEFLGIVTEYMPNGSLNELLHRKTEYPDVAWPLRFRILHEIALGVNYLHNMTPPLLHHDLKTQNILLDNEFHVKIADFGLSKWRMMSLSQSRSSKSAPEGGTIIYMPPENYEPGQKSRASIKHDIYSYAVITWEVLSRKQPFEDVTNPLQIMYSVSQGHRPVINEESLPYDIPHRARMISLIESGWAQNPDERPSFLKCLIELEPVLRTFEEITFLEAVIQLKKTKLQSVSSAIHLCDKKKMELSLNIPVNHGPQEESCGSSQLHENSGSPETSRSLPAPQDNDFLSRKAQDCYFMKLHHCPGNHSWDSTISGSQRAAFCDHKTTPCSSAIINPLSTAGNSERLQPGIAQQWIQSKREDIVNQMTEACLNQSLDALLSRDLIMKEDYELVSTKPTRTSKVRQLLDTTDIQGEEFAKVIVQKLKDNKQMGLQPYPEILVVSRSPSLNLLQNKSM
ANO1 block: blocks the mouse calcium-activated chloride channel TMEM16A. Q8BHY3. HEK293 TMEM16A/YFP iodide influx fluorescence, ionomycin. normalized B-score (activity score, 25-100; higher = stronger inhibition) at 10 µM. hit rate 1.2% among 310,000. AID 588511;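 active = ratio plate-corrected score three or more library SD toward inhibition, starting fluorescence score within five deviations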;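 also: score derived from kinetic fluorescence span divided by baseline fluorescence per well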
TLR4 MyD88 comp: inhibitors of human TLR4-MyD88 binding. O00206+Q99836. HeLa CL3-4 TLR4/MyD88 BLA complementation, FRET ratio. inhibition, % at 8.4 µM. hit rate 0.18% among 200,000; in the data active = inhibition above about 25%
TLR9-MyD88 block: inhibitors of human TLR9-MyD88 binding | hit rate 0.21% among 340,000 | AID 504734 | CHO BLA complementation TLR9-MyD88, CCF4 FRET ratio | inhibition, % at 4.98 µM;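 active = inhibition above the mean over all tested compounds plus 3 SD, cut at about 21% in these data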
GRK2 inh confirm: confirmation of human GRK2 inhibitors displacing RNA aptamer | shares compounds with GRK2 inh | bead-bound GRK2, FAM-aptamer displacement, flow cytometry | aptamer displacement, % at 10 µM | hit rate 4% among 2,000 | AID 504451;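 active = aptamer displacement above 40%, near three times the noise of non-fluorescent compounds, on plates passing quality checks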;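 also: negative values mostly reflect intrinsic compound fluorescence rather than true enhancement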
Aptamer quench SP: quenches fluorescent RNA aptamer, GRK2 hit artifact; shares compounds with GRK2 inh; Carboxyfluorescein RNA aptamer on beads, flow cytometry quenching; stronger effect = lower value; fluorescence response (% of DMSO), % at 10 µM; 2,000 tested, under 10 active; AID 504580;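 active = compounds that quench the bead-bound fluorescent RNA probe, cutting fluorescence to under half of the solvent control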;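 also: counterscreen run without GRK2 so only probe quenching by compound is measured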
GRK2 CP2: human GRK2 inhibition confirmation, cherry pick 2; shares compounds with GRK2 inh; bead-bound GRK2, FAM-aptamer displacement, flow cytometry; inhibition of aptamer binding, % at 10 µM; 360 tested, under 10 active;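 active = inhibition of aptamer binding above 40%, about triple the noise seen with nonglowing compounds, on plates passing quality control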;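 also: negative values mostly come from compounds that fluoresce themselves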
FAM quench CP2: aptamer fluorescence quenching in GRK2 counter-screen | shares compounds with GRK2 inh | 360 tested, under 10 active | AID 588494 | carboxyfluorescein RNA aptamer beads, flow cytometry quenching; stronger effect = lower value | fluorescence response vs DMSO, % at 10 µM;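 active = response vs DMSO under 50%, meaning signal dropped by over half, treated as fluorescence quencher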;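 also: labelled aptamer on streptavidin beads without GRK2 as a quench counter-screen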
Hits are given with their value; – = inactive; · = not tested or not shown.

SMILES	TMEM16A act	GRK2 inh	NOD2-RIPK2 inh	ANO1 block	TLR4 MyD88 comp	TLR9-MyD88 block	GRK2 inh confirm	Aptamer quench SP	others
Cc1cc(=O)[nH]c(SCc2cccc3ccccc23)n1	–	–	–	–	·	–	–	–
Cc1cc(CNC(=O)CC2C(=O)NCCN2Cc2ccc(-c3ccccc3)cc2)nn1C (centres undefined)	–	–	–	–	–	–	–	–
c1ccc2cc(OCCOCCOc3ccc4ccccc4c3)ccc2c1	–	55	–	–	·	–	–	–
Oc1ccc(Cl)c(CN2CCN(c3ncc(Cc4ccccc4)cn3)CC2)c1	·	·	–	·	·	·	·	·
C=C1C(=O)[C@]23C[C@H]1CC[C@H]2[C@]1(C)[C@@H](O)CC[C@@](C)(C(=O)O)[C@H]1C[C@@H]3O	·	·	–	·	·	·	·	·
O=C(NCc1ccccc1F)C1CCCN(S(=O)(=O)N2CCOCC2)C1 (centres undefined)	–	–	–	–	·	–	–	–
O=C(Nc1ccc2oc(-c3cccnc3)nc2c1)c1ccc2c(c1)OCCO2	–	60	–	–	–	–	–	–
O=C(CN(Cc1ccccc1)S(=O)(=O)c1ccc(S(=O)(=O)N2CCOCC2)cc1)Nc1ccccc1	–	52	–	–	–	–	–	–
O=C(CS(=O)(=O)c1ccccc1)Nc1ccc(Cl)cn1	–	–	–	–	·	–	·	·
O=C(O)c1cccc2c1C(=O)c1ccccc1C2=O	–	–	–	–	–	–	·	·
Cc1ccc(S(=O)(=O)N2CCOCC2)cc1C(=O)N(Cc1nnc(-c2ccccc2Cl)o1)C1CC1	–	44	–	–	·	–	·	·	GRK2 CP2=–;FAM quench CP2=–
Cc1c(NC(=O)c2n[nH]c(=O)c3ccccc23)c(=O)n(-c2ccccc2)n1C	–	81.0	–	–	–	–	–	–
CN1CCCC(CC2Oc3ccccc3Sc3ccccc32)C1 (centres undefined)	–	44	–	–	–	–	·	·	GRK2 CP2=–;FAM quench CP2=–
O=C(COC(=O)C1CC1)Nc1ccc(Cl)cn1	–	53	–	·	·	–	–	–
Cc1c(Br)c(O)c(Br)c(O)c1/C=N/n1c(-c2ccccc2)n[nH]c1=S	–	46	–	–	·	–	–	–
COc1ccc(/C(C)=N/NC(=O)CNC(=O)C(c2ccccc2)c2ccccc2)c(OC)c1	–	–	–	–	·	–	·	·
Cc1cc(C)n(-c2nc3c(c(=O)[nH]c(=O)n3C)n2CC(O)COc2ccc(Cl)cc2Cl)n1 (centres undefined)	–	72	–	–	–	–	–	–
COc1ccccc1OCC(O)Cn1c(Br)nc2c1c(=O)[nH]c(=O)n2C (centres undefined)	–	–	–	–	–	–	·	·
Cc1ccc(S(=O)(=O)Nc2ccccc2OC(C(=O)OC(C)(C)C)C(=O)OC(C)(C)C)cc1	·	·	–	·	·	·	·	·
Cc1nn(-c2nc3ccccc3n2Cc2ccccc2)c2c1C(=O)CC(C)(C)C2	–	–	–	–	–	–	·	·
COCCCn1c(SCC(=O)NCc2ccco2)nc2sc3c(c2c1=O)CCC3	–	–	–	–	–	–	·	·	GRK2 CP2=–;FAM quench CP2=–
CCCN(CCC)Cc1cc2ccccc2c2c1COC2	–	–	–	–	–	–	·	·
CC(=O)N1CCc2cc(S(=O)(=O)CCC(=O)N(C)c3cc(C)ccc3C)ccc21	–	–	–	–	·	–	·	·
Cc1cc2cc(CN3C(=O)c4ccccc4C3=O)ccc2n1C	–	46	–	–	–	–	–	–
COc1cccc(OC)c1OC(=O)C1CC(=O)N(c2ccc3c(c2)OCCO3)C1 (centres undefined)	–	–	–	·	·	–	·	·	GRK2 CP2=–;FAM quench CP2=–
O=[N+]([O-])c1cc(Cl)cc(/C=N/Nc2nc3ccccc3s2)c1O	–	–	–	–	–	–	·	·
